This is an account of results in PubChem BioAssay (Tox21).

Assay [1] is described as follows: qHTS assay to identify small molecule antagonists of the thyroid receptor (TR) signaling pathway - cell viability counter screen (AID 743064). Also: nearly all actives have a fitted effect of over 50% in size. Also: potency is read from the fitted curve at half-maximal effect. Put shortly:
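Plate GH3.TRE-Luc cells; incubate 4 h at 37 °C; add compound, then T3 to 1 nM final; incubate 23.5 h; add CellTiter-Fluor; incubate 30 min at 37 °C, 5% CO2; read fluorescence.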
A general note: In qHTS, concentration-response curves come from the screen itself.

Assay [2] can be described thus: qHTS assay to identify small molecule antagonists of the thyroid receptor (TR) signaling pathway (AID 743065). Also: nearly all actives have a fitted effect of over 55% in size. Also: potency is read from the fitted curve at half-maximal effect. In a few lines:
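GH3.TRE-Luc rat pituitary cells (two TREs driving luciferase) were dosed with compound, then stimulated with 1 nM T3 (final) for 23.5 h at 37 C. ONE-Glo luminescence was the read-out, with CellTiter-Fluor fluorescence as the cytotoxicity counter-screen.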

Assay [3] relates to thyroid hormone receptor (rat, GH3 cells). Description: qHTS assay to identify small molecule agonists of the thyroid receptor (TR) signaling pathway (AID 743066; calls by dose curve).
The target in assay [4] is Estrogen receptor (Homo sapiens) (UniProt P03372). Description: qHTS assay to identify small molecule antagonists of the estrogen receptor alpha (ER-alpha) signaling pathway (AID 743069; active = well fitted curve in the direction sought with a large enough effect in the signal ratio in the repeat runs, not every such curve was filed as active; inconclusive = weak or mixed curves, or effect the other way; inactive = no such curve, though single readings can be large or run the other way; the % refers to the signal ratio; also: potency is read from the fitted curve at half-maximal effect). Put shortly: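 In this cell-based reporter format, GripTite HEK293 cells harbouring ER-alpha-UAS-bla were grown overnight with 2% charcoal-stripped FBS, dosed with DMSO-dissolved compounds, then challenged with 17beta-estradiol. After 18 hr at 37C, beta-lactamase activity was detected by FRET fluorescence.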
Sequence of Estrogen receptor (Homo sapiens) (P03372 whole entry, looked up): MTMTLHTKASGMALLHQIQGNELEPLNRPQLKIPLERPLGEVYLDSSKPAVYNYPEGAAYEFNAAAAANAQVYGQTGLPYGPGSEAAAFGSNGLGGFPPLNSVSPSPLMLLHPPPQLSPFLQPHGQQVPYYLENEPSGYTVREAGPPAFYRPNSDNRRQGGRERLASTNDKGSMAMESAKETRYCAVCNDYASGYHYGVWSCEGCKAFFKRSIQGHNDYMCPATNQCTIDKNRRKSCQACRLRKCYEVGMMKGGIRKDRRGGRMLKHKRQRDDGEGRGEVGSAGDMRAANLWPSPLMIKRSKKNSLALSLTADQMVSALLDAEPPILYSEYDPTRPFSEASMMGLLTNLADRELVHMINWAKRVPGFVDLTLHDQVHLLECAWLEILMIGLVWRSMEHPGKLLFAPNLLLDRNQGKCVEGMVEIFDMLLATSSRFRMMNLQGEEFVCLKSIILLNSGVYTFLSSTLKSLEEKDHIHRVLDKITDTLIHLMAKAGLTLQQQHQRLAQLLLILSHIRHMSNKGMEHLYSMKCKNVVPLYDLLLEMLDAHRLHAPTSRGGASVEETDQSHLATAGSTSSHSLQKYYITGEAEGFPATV

Assay [5] can be described thus: qHTS assay to identify small molecule antagonists of the estrogen receptor alpha (ER-alpha) signaling pathway - cell viability counter screen (AID 743074; calls by dose curve; also: nearly all actives have a fitted effect of over 45% in size).
For assay [6], the target named is Estrogen receptor (Homo sapiens) (UniProt P03372). Kind of assay: qHTS assay to identify small molecule agonists of the estrogen receptor alpha (ER-alpha) signaling pathway (AID 743075; calls by dose curve).
Assay [7] can be described thus: qHTS assay to identify small molecule antagonists of the estrogen receptor alpha (ER-alpha) signaling pathway using the BG1 cell line (AID 743080; calls by dose curve;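 also: BG1 cells stimulated with 17beta-estradiol alongside compound; series mostly up to about 70 µM; nearly all actives have a fitted effect of over 25% in size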). Put shortly:
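Quantitative HTS on the Tox21 10K library: BG1 cells with endogenous ER-alpha and ERE-luciferase reporter, 17beta-estradiol stimulation, 21.5 h compound exposure, luminescence endpoint with parallel fluorescence cytotoxicity counter-read.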

A short description of assay [8]: qHTS assay to identify small molecule antagonists of the estrogen receptor alpha (ER-alpha) signaling pathway using the BG1 cell line - cell viability counter screen (AID 743081).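 Also: compound given together with 17beta-estradiol as the ER stimulus; series mostly up to about 70 µM; nearly all actives have a fitted effect of over 45% in size.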
Another assay concerns the target Aromatase (Homo sapiens) (UniProt P11511). Kind of assay: qHTS assay to identify aromatase inhibitors (AID 743083). Also: nearly all actives have a fitted effect of over 55% in size. Also: potency is read from the fitted curve at half-maximal effect.
The nature of assay [9]: qHTS assay to identify aromatase inhibitors - cell viability counter screen (AID 743084).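 Also: cells stimulated with testosterone during compound exposure; nearly all actives have a fitted effect of over 55% in size.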 Also: potency is read from the fitted curve at half-maximal effect.
Assay [10] can be described thus: qHTS assay to identify small molecule that activate the aryl hydrocarbon receptor (AhR) signaling pathway - cell viability counter screen (AID 743086). Also: nearly all actives have a fitted effect of over 45% in size. Also: potency is read from the fitted curve at half-maximal effect. In a few lines:
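HepG2-AhR-luc (HG2L7.5c1) cells, 4000/well, treated 24 h at 37 C with compound; viability measured as CellTiter-Fluor fluorescence after 30 min in the same wells as the luciferase read.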

Assay [11] has as its target Peroxisome proliferator-activated receptor gamma (Homo sapiens) (UniProt P37231). Kind of assay: qHTS assay to identify small molecule agonists of the peroxisome proliferator-activated receptor gamma (PPARg) signaling pathway (AID 743094; active = well fitted activation curve with a large enough effect in the signal ratio in the repeat runs, not every such curve was filed as active; inconclusive = weak or mixed curves, or effect the other way; inactive = no such curve, though single readings can be large or run the other way; the % refers to the signal ratio). Put shortly: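 Agonist activity was taken from a beta-lactamase reporter (FRET substrate, 1 h at room temperature) in HEK293H cells carrying a PPARg UAS-bla construct. Compounds in DMSO were incubated 17 h at 37C after a 5 h cell pre-incubation.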

Assay [12] can be described thus: qHTS assay for small molecule agonists of the antioxidant response element (ARE) signaling pathway - cell viability counter screen (AID 743203; calls by dose curve; also: nearly all actives have a fitted effect of over 55% in size). Put shortly: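 Viability counter screen: CellTiter-Glo luminescence, read after 30 min at room temperature, in ARE-bla HepG2 wells. Compound exposure lasted 16 h at 37C/5% CO2, following a 5 h pre-incubation of the cells after plating.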

The nature of assay [13]: qHTS assay for small molecule activators of the heat shock response signaling pathway - cell viability counter screen (AID 743209). Also: nearly all actives have a fitted effect of over 50% in size. In a few lines: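 Cytotoxicity counter screen run in the same wells as the heat-shock bla reporter assay: HeLa HSE-bla cells, 5 h compound exposure at 37 C, viability read by CellTiter-Glo luminescence.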
Assay [14] is described as follows: qHTS assay for small molecule activators of the heat shock response signaling pathway (AID 743210; active = well fitted activation curve with a large enough effect in the signal ratio in the repeat runs, with a control signal flat, not every such curve was filed as active; inconclusive = weak or mixed curves; the % refers to the signal ratio;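 also: HeLa cells with beta-lactamase reporter driven by heat shock elements; series mostly up to about 63 µM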). In a few lines: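 Following overnight attachment, HSE-bla HeLa cells received test compounds for 5 h at 37 C; beta-lactamase activity was then detected via FRET substrate fluorescence.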
In assay [15] the target is Estrogen receptor (Homo sapiens) (UniProt P03372). Description: qHTS assay to identify small molecule agonists of the estrogen receptor alpha (ER-alpha) signaling pathway using the BG1 cell line (AID 743079). Also: nearly all actives have a fitted effect of over 20% in size.
Assay [16] has as its target Peroxisome proliferator-activated receptor gamma (Homo sapiens) (UniProt P37231). Kind of assay: qHTS assay to identify small molecule antagonists of the peroxisome proliferator-activated receptor gamma (PPARg) signaling pathway (AID 743191; calls by dose curve; also: series mostly up to about 63 µM; nearly all actives have a fitted effect of over 30% in size). Put shortly:
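GeneBLAzer PPARg UAS-bla HEK293H cells, 5 h post-plating, exposed to compounds 17 h at 37C. LiveBLAzer B/G FRET substrate added for 1 h at room temperature; beta-lactamase reporter read by fluorescence intensity.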

Assay [17] in a line: qHTS assay to identify small molecule antagonists of the peroxisome proliferator-activated receptor gamma (PPARg) signaling pathway - cell viability counter screen (AID 743194). Also: nearly all actives have a fitted effect of over 55% in size. In a few lines:
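Cytotoxicity counter screen in PPARg-bla HEK293H cells, same wells as reporter assay. Compounds plus 50 nM rosiglitazone (final) for 17 h at 37 C, then viability read by CellTiter-Glo luminescence.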

In assay [18] the target is Aryl hydrocarbon receptor (Homo sapiens) (UniProt P35869). Description: qHTS assay to identify small molecule that activate the aryl hydrocarbon receptor (AhR) signaling pathway (AID 743085).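 Also: HG2L7.5c1 human HepG2 liver cells with stably integrated DRE-driven firefly reporter; series mostly up to about 70 µM; nearly all actives have a fitted effect of over 15% in size.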 In a few lines:
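Steps: seed HepG2-AhR-luc cells; allow 5 h at 37C; pin-transfer test compound or vehicle; incubate 24 h at 37C; add viability dye (30 min, 37C) and read fluorescence; add luciferase substrate (30 min, RT) and read luminescence.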

Assay [19] in a line: qHTS assay for small molecule agonists of the antioxidant response element (ARE) signaling pathway (AID 743202; active = well fitted activation curve with a large enough effect in the signal ratio in the repeat runs, not every such curve was filed as active; inconclusive = weak or mixed curves, or effect the other way; inactive = no such curve, though single readings can be large or run the other way; the % refers to the signal ratio; also: potency is read from the fitted curve at half-maximal effect). Put shortly:
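HepG2 ARE-bla cells; 16 h treatment at 37 C; FRET-based beta-lactamase fluorescence read after 2 h substrate incubation at room temperature.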

Calls of active or inactive are those of the source. Unless noted, calls follow the shape of the dose curve; as a rule, active = well fitted curve in the direction sought with a large enough effect in the repeat runs; inconclusive = weak or mixed curves; inactive = no such curve, though single readings can be large; an effect the other way counts as inactive or inconclusive.

Sequence of Aryl hydrocarbon receptor (Homo sapiens) (P35869 whole entry, looked up): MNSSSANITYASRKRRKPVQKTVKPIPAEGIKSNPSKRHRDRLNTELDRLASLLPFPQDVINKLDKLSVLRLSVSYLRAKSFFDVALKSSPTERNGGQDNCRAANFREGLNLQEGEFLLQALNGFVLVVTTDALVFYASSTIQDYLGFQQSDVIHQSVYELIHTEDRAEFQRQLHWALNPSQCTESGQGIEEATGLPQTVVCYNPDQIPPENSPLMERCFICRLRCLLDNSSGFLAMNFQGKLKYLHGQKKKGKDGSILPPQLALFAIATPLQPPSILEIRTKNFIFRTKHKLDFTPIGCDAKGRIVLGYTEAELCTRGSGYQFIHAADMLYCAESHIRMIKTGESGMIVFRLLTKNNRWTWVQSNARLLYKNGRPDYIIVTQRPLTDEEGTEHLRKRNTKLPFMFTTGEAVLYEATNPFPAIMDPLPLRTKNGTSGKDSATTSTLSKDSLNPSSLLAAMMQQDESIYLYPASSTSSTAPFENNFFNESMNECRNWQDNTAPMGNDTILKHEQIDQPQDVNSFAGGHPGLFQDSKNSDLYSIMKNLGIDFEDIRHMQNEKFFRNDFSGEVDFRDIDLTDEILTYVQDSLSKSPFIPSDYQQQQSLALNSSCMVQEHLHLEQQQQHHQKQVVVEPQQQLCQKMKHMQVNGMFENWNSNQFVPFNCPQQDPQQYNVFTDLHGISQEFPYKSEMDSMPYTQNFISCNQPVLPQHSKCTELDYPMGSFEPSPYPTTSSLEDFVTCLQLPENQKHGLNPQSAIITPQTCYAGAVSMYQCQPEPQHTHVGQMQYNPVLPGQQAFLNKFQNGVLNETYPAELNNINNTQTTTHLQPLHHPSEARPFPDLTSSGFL
Sequence of Aromatase (Homo sapiens) (P11511 whole entry, looked up): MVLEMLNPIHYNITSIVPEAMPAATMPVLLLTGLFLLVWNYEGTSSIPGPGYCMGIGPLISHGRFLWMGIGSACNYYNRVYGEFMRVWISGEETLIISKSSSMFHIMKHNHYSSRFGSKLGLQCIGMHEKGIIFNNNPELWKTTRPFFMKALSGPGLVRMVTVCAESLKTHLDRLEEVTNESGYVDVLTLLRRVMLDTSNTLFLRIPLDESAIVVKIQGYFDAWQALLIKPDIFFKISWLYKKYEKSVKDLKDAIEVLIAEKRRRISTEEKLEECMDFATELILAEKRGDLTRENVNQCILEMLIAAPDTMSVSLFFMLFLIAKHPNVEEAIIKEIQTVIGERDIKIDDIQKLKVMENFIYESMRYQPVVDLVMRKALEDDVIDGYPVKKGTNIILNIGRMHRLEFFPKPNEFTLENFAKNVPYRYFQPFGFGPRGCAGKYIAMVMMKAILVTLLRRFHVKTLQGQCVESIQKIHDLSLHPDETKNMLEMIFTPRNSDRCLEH
Sequence of Peroxisome proliferator-activated receptor gamma (Homo sapiens) (P37231 whole entry, looked up): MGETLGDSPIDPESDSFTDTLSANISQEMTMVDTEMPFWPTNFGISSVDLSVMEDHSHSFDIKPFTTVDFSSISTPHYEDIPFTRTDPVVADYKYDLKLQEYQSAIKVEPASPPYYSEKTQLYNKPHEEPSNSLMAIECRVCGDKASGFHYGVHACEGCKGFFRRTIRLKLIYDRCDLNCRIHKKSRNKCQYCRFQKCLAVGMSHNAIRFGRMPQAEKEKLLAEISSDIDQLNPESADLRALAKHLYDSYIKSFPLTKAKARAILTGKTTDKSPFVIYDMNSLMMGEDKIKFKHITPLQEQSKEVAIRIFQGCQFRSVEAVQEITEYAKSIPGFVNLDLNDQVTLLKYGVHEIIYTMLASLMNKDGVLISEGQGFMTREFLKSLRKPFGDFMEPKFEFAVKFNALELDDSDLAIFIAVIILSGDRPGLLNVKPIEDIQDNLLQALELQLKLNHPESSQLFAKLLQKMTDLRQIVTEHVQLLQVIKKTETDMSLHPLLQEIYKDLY

For `C1CCC2OC2C1` (configuration not stated), the Potency entry in [1], in [2], in assay [3], in assay [4], in assay [6] and in [7] was “inactive” in each case. For the same molecule, the Potency result (in assay [8]; with Aromatase (Homo sapiens); in [9]; in assay [10]; in assay [11]; in assay [12]) was “inactive” throughout. Further, the Potency result in [13] was “inactive”. Further, the call in assay [5] and in assay [14] was inactive.

With `CC/C(=C\C(=N/O)C(N)=O)C(C)[N+](=O)[O-]` (configuration not stated), the Potency entry in assay [1], in assay [2], in assay [3], in assay [6], in assay [15] and in [7] was “inactive” each time. Further, the Potency result (in assay [8]; with Aromatase (Homo sapiens); in [9]; in assay [10]; in [16]; in assay [17]) was “inactive” in each case. Further, the Potency result in assay [12] and in [13] was “inactive” throughout. In addition, the molecule was classed as inactive in assay [5].

For `CCCCCCCCCCCCCCCC(=O)OC/C=C(C)/C=C/C=C(C)/C=C/C1=C(C)CCCC1(C)C`, the Potency result (in assay [1]; in assay [2]; in [3]; in assay [8]; with Aromatase (Homo sapiens); in assay [9]) was “inactive” each time. The Potency result in assay [18], in [10], in assay [11] and in assay [12] was “inactive” throughout. For the same molecule, the result in assay [5] was inactive.

For `CN1CCC[C@@H]1c1cccnc1`, the Potency result (in assay [1]; in assay [2]; in assay [3]; in assay [7]; in [8]; with Aromatase (Homo sapiens)) was “inactive” throughout. Moreover, the Potency result in assay [9], in assay [18], in [10], in assay [11], in [16] and in assay [17] was “inactive” in each case. Moreover, the Potency entry in assay [19], in [12] and in assay [13] was “inactive” throughout. In addition, the outcome in [5] was inactive.

For `CCOc1cc(OCC)c(C(=O)CCC(=O)O)cc1OCC`, the Potency entry in [1], in [2], in assay [3], in assay [6], in assay [15] and in assay [7] was “inactive” in each case. For the same molecule, the Potency entry (in assay [8]; with Aromatase (Homo sapiens); in assay [9]; in [18]; in assay [10]; in [17]) was “inactive” throughout. Further, the Potency entry in assay [12] and in assay [13] was “inactive” in each case. The molecule was classed as inactive in assay [5] and in [14].

`CC(=O)O[C@@H]1C(=O)O[C@@H]2[C@H]1OC(=O)[C@@H]2OC(C)=O`: the Potency entry in assay [1], in assay [2], in [3], in assay [4], in assay [6] and in [7] was “inactive” throughout. Moreover, the Potency result (in [8]; with Aromatase (Homo sapiens); in assay [9]; in [18]; in [10]; in assay [11]) was “inactive” in each case. In addition, the Potency entry in assay [17] and in assay [12] was “inactive” throughout. Moreover, the molecule was classed as inactive in [5] and in assay [14]. Also, in assay [19], the Potency was 10.6 µM (active).

On to `CCc1nn(C2CCCCC2)c2cc(C3(C#N)CCC(C(=O)O)CC3)ccc12` (configuration not stated), for which the Potency in assay [1] was 34.4 µM (active); in [2], 61.1 µM (active); in [4] it was 13.8 µM [inconclusive] (active); with Aromatase (Homo sapiens), 38.6 µM (active); in assay [9], 54.5 µM (active); in assay [10] it was 24.3 µM (active). In assay [19], the Potency was 27.3 µM (active). The molecule was classed as inactive in assay [5] and in assay [14]. The Potency result in assay [15], in assay [7], in assay [8], in [18] and in [12] was “inactive” throughout.

With `CC(C)c1cccc(C(C)C)c1NC(=O)NS(=O)(=O)c1cc(C(C)(C)O)co1`, the Potency entry in [1], in [2], in assay [3], in assay [8], in [17] and in [12] was “inactive” in each case. The Potency entry in assay [13] was “inactive”. In addition, the result in assay [5] and in assay [14] was inactive.

`CCC(=O)OC(C)(C)C1CC=C(C)CC1` (configuration not stated): the Potency result in [1], in assay [2], in assay [3], in assay [6], in assay [7] and in assay [8] was “inactive” in each case. Besides, the Potency result (with Aromatase (Homo sapiens); in assay [9]; in [10]; in [11]; in assay [16]; in assay [17]) was “inactive” each time. For the same molecule, the Potency entry in [13] was “inactive”. Besides, the molecule was called inactive in assay [14].
